The test system of experiment [1] is NIH3T3. The experiment in a line: qHTS assay to identify novel small-molecules to repurpose for Merkel cell carcinoma treatment (AID 1296009). Further: nearly all actives have a fitted effect of over 60% in size. The note with it: MCC and control cell lines, CellTiter-Glo viability, 72 h; series mostly up to 44.8 µM. A digest of the protocol: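 Luminescence from CellTiter-Glo, read 10 min after addition at room temperature, reported viability following a 72 hr, 37 degree celsius treatment with NPC or MIPE compounds in titration; values normalized to plate controls.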
Background: In qHTS, concentration-response curves come from the screen itself.

For experiment [2], the system named is C33A. Briefly: Primary qHTS to identify gynecologic anti-cancer compounds using libraries of approved drugs and bioactive compounds (AID 1345084). Further: nearly all actives have a fitted effect of over 55% in size. Further: potency means the concentration at half of the fitted maximal effect. On activity change, negative = cytotoxicity: on the % scale 0 is the no-effect control and ±100 the full control effect. Particulars: Gynecologic cancer cell panel viability, ATPlite luminescence, 48 h; series mostly up to 57.5 µM. A digest of the protocol: (§1)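 Cells, 1,000 per well, were allowed to settle for 16 h at 37 C before compound addition. Five concentrations were tested for 48 h, and viability was read by ATPlite luminescence after 15 min at room temperature.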

Experiment [3] concerns CAOV3. Described as above. Particulars: Gynecologic cancer cell panel viability, ATPlite luminescence, 48 h; series mostly up to 57.5 µM. Summed up: as §1
For experiment [4], the system named is CASKI. Described as above. The note with it: Gynecologic cancer cell panel viability, ATPlite luminescence, 48 h; series mostly up to 57.5 µM. Summed up: as §1
Background: In ATP-based viability assays light output follows the ATP content of the culture.

In experiment [5] the test system is Es-2. The experiment is described as above. The note with it: Gynecologic cancer cell panel viability, ATPlite luminescence, 48 h; series mostly up to 57.5 µM. A digest of the protocol: as §1
The subject of experiment [6] is HeLa. The experiment is described as above. The note with it: Gynecologic cancer cell panel viability, ATPlite luminescence, 48 h; series mostly up to 57.5 µM. Summed up:
as §1

The test system of experiment [7] is Hek293T. The description is as above. The note with it: Gynecologic cancer cell panel viability, ATPlite luminescence, 48 h, control line for the selectivity index; series mostly up to 57.5 µM. A digest of the protocol: as §1
Experiment [8] deals with JEG-3. The description is as above. Particulars: Gynecologic cancer cell panel viability, ATPlite luminescence, 48 h; series mostly up to 57.5 µM. A digest of the protocol:
as §1

Experiment [9] has as its system OV90. Described as above. The note with it: Gynecologic cancer cell panel viability, ATPlite luminescence, 48 h; series mostly up to 57.5 µM. Summed up:
as §1

For experiment [10], the system named is PA-1. The description is as above. The note with it: Gynecologic cancer cell panel viability, ATPlite luminescence, 48 h; series mostly up to 57.5 µM. A digest of the protocol:
as §1

Experiment [11] concerns SKOV3. The description is as above. Particulars: Gynecologic cancer cell panel viability, ATPlite luminescence, 48 h; series mostly up to 57.5 µM. Summed up: as §1
The subject of experiment [12] is Tov-21-G. Described as above. Particulars: Gynecologic cancer cell panel viability, ATPlite luminescence, 48 h; series mostly up to 57.5 µM. A digest of the protocol:
as §1

Experiment [13] deals with Tov112D. Described as above. The note with it: Gynecologic cancer cell panel viability, ATPlite luminescence, 48 h; series mostly up to 57.5 µM. A digest of the protocol: as §1

Inconclusive results are not listed. Values without a mark were called inactive. Active and inactive are the calls of the source. The call rests on the fitted dose curve; in most records, active means well fitted curve in the direction sought with a large enough effect; inconclusive means small, poorly fitted or top-dose-only effect, or another doubt; inactive means no such curve, though single readings can be large; an effect the other way counts as inactive or inconclusive.

On to `O=C(/C=C/c1ccccc1O)O[C@@H]1O[C@H](CO)[C@@H](O)[C@H](O)[C@H]1O`, for which the Potency result in experiment [1], in experiment [2], in [3], in experiment [4], in experiment [5] and in experiment [6] was “inactive” each time. Besides, the Potency entry in experiment [7], in experiment [8], in [9], in [10], in [11] and in experiment [12] was “inactive” in each case. Also, the Potency result in [13] was “inactive”.

Consider `C=C1CCC2C(C)(C)CCCC2(C)C1CC/C(C)=C\CO` (centres undefined), for which the Potency result in experiment [1], in [2], in [3], in experiment [4], in experiment [5] and in experiment [6] was “inactive” in each case. Further, the Potency result in experiment [7], in experiment [8], in [9], in experiment [10], in experiment [12] and in experiment [13] was “inactive” in each case.

For the molecule `CCCCCCCOc1cc2c(cc1/C(C)=C/c1ccc(C(=O)O)cc1)C(C)(C)CCS2(=O)=O`, the Potency entry in experiment [1], in [2], in experiment [3], in experiment [4], in experiment [5] and in [6] was “inactive” in each case. In addition, the Potency entry in [7], in [8], in [9], in experiment [10], in [11] and in experiment [12] was “inactive” each time. In addition, the Potency entry in experiment [13] was “inactive”.

Consider `C=CC(=O)N1CC(N2CCN(C(=O)CNc3cc(C4CC4)c(Cl)cc3O)CC2)C1`, for which the Potency result in experiment [1], in experiment [2], in experiment [3], in [4], in [5] and in experiment [6] was “inactive” each time. Moreover, the Potency result in experiment [7], in experiment [8], in experiment [9], in [11], in experiment [12] and in experiment [13] was “inactive” throughout.

As to `CCCn1cc2c(nc(NC(=O)Nc3ccc(OC)cc3)n3nc(-c4ccco4)nc23)n1`, the Potency entry in [1], in experiment [2], in [3], in experiment [4], in experiment [5] and in experiment [6] was “inactive” throughout. Moreover, the Potency entry in experiment [7], in experiment [8], in experiment [9], in [10], in experiment [12] and in [13] was “inactive” each time.

For the molecule `Nc1c(S(=O)(=O)c2ccccc2)c2nc3ccccc3nc2n1-c1ccc(F)cc1`, the Potency result in experiment [1], in experiment [2], in experiment [3], in experiment [4], in experiment [5] and in [6] was “inactive” in each case. Moreover, the Potency result in experiment [7], in [8], in experiment [9], in experiment [10], in experiment [12] and in experiment [13] was “inactive” each time.

For `C=CCCN1CCC2(CC1)CN(C(=O)c1c(F)cccc1F)c1ccc(Cl)cc12`, the Potency result in experiment [1], in [2], in [3], in experiment [4], in experiment [5] and in experiment [6] was “inactive” in each case. In addition, the Potency entry in experiment [7], in experiment [8], in experiment [9], in experiment [10], in experiment [11] and in [12] was “inactive” in each case. Moreover, in experiment [13], the Potency result was “inactive”.

As to `CCCCOC(=O)NS(=O)(=O)c1sc(CC(C)C)cc1-c1ccc(Cn2ccnc2)cc1`, the Potency result in [1], in experiment [2], in experiment [3], in experiment [4], in experiment [5] and in experiment [6] was “inactive” each time. Further, the Potency result in experiment [7], in [8], in experiment [9], in experiment [10], in experiment [11] and in [12] was “inactive” throughout. In addition, the Potency entry in experiment [13] is “inactive”.

With `COc1ccccc1-c1ccc(-c2cn(C(=O)N3CCCCC3Cc3ccccc3)nn2)cc1` (centres undefined), the Potency result in [1], in experiment [2], in [3], in [4], in experiment [5] and in [8] was “inactive” throughout. Further, the Potency result in experiment [11], in experiment [12] and in experiment [13] was “inactive” each time.

With `CC(C)(O)/C=C/C(=O)[C@](C)(O)[C@H]1[C@H](O)C[C@@]2(C)[C@@H]3CC=C4[C@@H](C[C@H](O[C@@H]5O[C@H](CO)[C@@H](O)[C@H](O)[C@H]5O)C(=O)C4(C)C)[C@]3(C)C(=O)C[C@]12C`, the Potency result in experiment [1], in [2], in [4], in experiment [5], in experiment [6] and in experiment [7] was “inactive” throughout. The Potency result in [8], in experiment [9], in [10], in [12] and in [13] was “inactive” throughout.

For the molecule `NC(=O)c1cccc2[nH]c(-c3ccc(C4CCCN4)cc3F)nc12` (centres undefined), the Potency entry in experiment [1] was “inactive”. Besides, the Potency in experiment [2] was 17.8 µM (active); in [3], 10 µM (active); in experiment [5] it was 15.8 µM (active); in experiment [7], 12.6 µM (active); in experiment [8], 11.2 µM (active); in experiment [11] it was 14.1 µM (active). For the same molecule, the Potency was 12.6 µM (active) in [12] and 15.8 µM (active) in experiment [13].

`CO[C@H]1[C@@H](O)[C@H](O[C@H]2CC[C@@]3(C)C(CCC4C3CC[C@]35COC6(COC(=O)C6)C3CCC45O)C2)O[C@@H](C)[C@@H]1OC1OC(CO)C(OC2OC(CO)C(O)C(O)C2O)C(O)C1O` (some centres undefined): in experiment [1], the outcome was “inactive [at 9.27 µM]”. Also, the activity change, negative = cytotoxicity in [3] was -7.69% [at 11.6 µM]; in experiment [4], -2.83% [at 11.6 µM]; in experiment [7] it was -29.3% [at 11.6 µM]; in experiment [8] it was 18.5% [at 11.6 µM]; in experiment [9], 16.3% [at 11.6 µM]. Also, the Potency in experiment [13] is 2.82 µM (active).

With `CNC(=O)COC(=O)N1CCC(CCc2ccc(Cl)cc2)CC1`, the Potency entry in experiment [2], in [3], in experiment [4], in experiment [5], in [6] and in experiment [7] was “inactive” each time. Moreover, the Potency entry in experiment [8], in experiment [9], in [10], in [11], in experiment [12] and in [13] was “inactive” each time.

As for `CCn1c(-c2nonc2N)nc2c(C#CCO)ncc(OCCCN)c21`, the Potency entry in experiment [1], in experiment [2], in experiment [5], in [6] and in [12] was “inactive” each time. Moreover, the Potency in [4] was 25.1 µM (active).

For `C=C1CO[C@@]2(O[C@H]3CC4C5CC=C6C[C@@H](O)C[C@@H](O[C@@H]7OC[C@H](O)[C@H](O[C@@H]8OC[C@@H](O)[C@H](O)[C@H]8O)[C@H]7O[C@@H]7O[C@@H](C)[C@H](OC(C)=O)[C@@H](OC(C)=O)[C@H]7OC(C)=O)[C@]6(C)C5CC[C@]4(C)[C@@H]3[C@@H]2C)[C@@H](O)[C@H]1OC1OC(C)C(O)C(O)C1O` (some centres undefined), the outcome in [1] is “inactive [at 9.27 µM]”. Besides, the activity change, negative = cytotoxicity is -13% [at 6.55 µM] in [3]; -16.5% [at 6.55 µM] in [4]; -0.0762% [at 6.55 µM] in [5]; -7.77% [at 6.55 µM] in experiment [6]; -3.45% [at 6.55 µM] in [7]; -10.9% [at 6.55 µM] in [8]. The Potency in [9] was 2.82 µM (active); in experiment [10], 3.55 µM (active); in [13], 3.55 µM (active).

Values taken from PubChem BioAssay (NCATS).
